Experimental data as given in PubChem BioAssay AID720697 (Broad Institute, 2013).
Potency and affinity values are given separately. Results filed as inconclusive are left out. Activity calls are given as the source filed them.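 How the source made its calls: active means signal loss with fitted half-maximal concentration at or below twice the top valid tested dose in every test run; inconclusive means runs disagree, flat 30 to 70% signal loss, or poor fit; inactive means all runs flat, opposite direction, or potency beyond limit.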

Test: general mammalian cell viability loss – inhibitor set, cherry-pick, set 2, cytotoxicity control for miR-122 modulator project, dose response (AID 720697);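 further: 0% = median of neutral control wells and -100% = MG132 positive control wells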
Conditions: HEK293T viability, CellTiter-Glo luminescence, 48 h; series mostly up to 26 µM; activity change, negative = cytotoxicity: at the top concentration

| SMILES | activity change, negative = cytotoxicity |
| --- | --- |
| O=C(c1cccnc1)N1C[C@H]2[C@@H](c3ccccc31)[C@H](CO)N2C(=O)Nc1ccccc1 | -18.4% (inactive) |
| COCC(=O)N1[C@@H](CO)[C@@H]2c3ccccc3N(C(=O)c3cccnc3)C[C@@H]21 | 42.3% (inactive) |
| O=CN1CCN(C(=O)c2ccccc2F)CC1 | 4.87% (inactive) |
| CN(C)CCCNC(=O)C[C@H]1CC[C@H]2[C@H](COc3ccc(NC(=O)c4cccc(F)c4)cc3C(=O)N2C)O1 | 30.3% (inactive) |
| CN(C)CCCNC(=O)C[C@H]1CC[C@H]2[C@@H](COc3ccc(NC(=O)c4ccccc4F)cc3C(=O)N2C)O1 | 42.9% (inactive) |
| CCC(=O)N1[C@H](CO)[C@H](c2ccccc2)[C@@H]1CN(C(C)C)S(C)(=O)=O | 113% (inactive) |
| Cc1cnc(NC(=O)c2cc3c(C)nn(-c4ccccc4)c3s2)s1 | 54.1% (inactive) |
| CCCNC(=O)C[C@@H]1CC[C@H]2[C@@H](COc3ccc(NC(=O)c4ccc(C(F)(F)F)cc4)cc3C(=O)N2C)O1 | 36.1% (inactive) |
| CCN(C[C@H]1[C@H](c2ccccc2)[C@@H](CO)N1S(C)(=O)=O)C(=O)C1CC1 | 126% (inactive) |
| O=C(CN1CCN(c2nc(-c3ccccc3)cs2)CC1)Nc1ccc2c(c1)OCO2 | 59.5% (inactive) |
| Cc1cc(C)n(C(=O)Cn2nc(C)c(Br)c2C)n1 | 1.02% (inactive) |
| CC(C)NC(=O)N1C[C@@H]2[C@H](c3ccccc31)[C@H](CO)N2Cc1ccccc1 | 3.17% [at 23.5 µM] (inactive) |
| C/C=C/c1ccc2c(c1)O[C@H](CN(C)C(=O)Nc1cccc(F)c1)[C@H](C)CN([C@@H](C)CO)S2(=O)=O | 14.2% (inactive) |
| COc1ccccc1CNc1nc(Nc2ccccc2Cl)c2sccc2n1 | 42% (inactive) |
| CC(=O)N(C)C[C@@H]1[C@@H](c2ccc(-c3cccc(C#N)c3)cc2)[C@H](CO)N1C(C)=O | -15.5% (inactive) |
| O=C(NC[C@H]1[C@@H](c2ccccc2)[C@@H](CO)N1CC1CCCC1)c1ccncc1 | 49.9% (inactive) |
| Cc1onc(-c2ccccc2)c1C(=O)NCc1ccccn1 | 94.7% (inactive) |
| Cc1cc(C(=O)N/N=C/c2cc(Br)ccc2OC(=O)c2ccccc2)n[nH]1 | -27.6% (inactive) |
| Cc1ccccc1NC(=O)Nc1ccc2c(c1)C(=O)N(C)[C@H]1CC[C@@H](CC(=O)O)O[C@H]1CO2 | 53.3% [at 23.5 µM] (inactive) |
| Cc1nn(C)cc1NC(=O)C[C@@H]1CC[C@@H]2[C@H](COc3ccc(NC(=O)Nc4cccc(Cl)c4)cc3C(=O)N2C)O1 | 111% (inactive) |

| SMILES | activity change, negative = cytotoxicity |
| --- | --- |
| CO[C@@H]1CN(C)C(=O)c2ccc(NS(C)(=O)=O)cc2OC[C@H](C)N(C(=O)CN(C)C)C[C@@H]1C | -24.6% (inactive) |
| CCOc1ccc(CCNC(=O)C2CCN(S(=O)(=O)N3CCC(C)CC3)CC2)cc1OCC | -33% (inactive) |
| CN1C(=O)c2cc(NC(=O)Nc3ccc(Cl)cc3)ccc2OC[C@@H]2O[C@@H](CC(=O)NCCN3CCCCC3)CC[C@H]21 | 54.3% (inactive) |
| COC(=O)C[C@@H]1CC[C@@H]2[C@H](COc3ccc(NC(=O)c4cc(F)cc(F)c4)cc3C(=O)N2C)O1 | 146% (inactive) |
| COc1ccc(C#Cc2ccc3c(c2)O[C@H](CN(C)C(=O)CN2CCOCC2)[C@H](C)CN([C@@H](C)CO)S3(=O)=O)cc1 | 86.8% (inactive) |
| O=C(N/N=C/c1ccco1)c1cccc(N2CCCC2=O)c1 | 34.1% (inactive) |
| Cc1cccc(NC(=O)C[C@H]2CC[C@H]3[C@@H](COc4ccc(NC(=O)NC(C)C)cc4C(=O)N3C)O2)c1 | -1.2% (inactive) |
| COC(=O)C[C@@H]1CC[C@H]2[C@@H](COc3ccc(NC(=O)Nc4ccccc4C)cc3C(=O)N2C)O1 | 87.2% (inactive) |
| CN1C(=O)c2cc(NC(=O)c3cccs3)ccc2OC[C@@H]2O[C@@H](CC(=O)NCCN3CCCCC3)CC[C@@H]21 | 36.2% [at 23.5 µM] (inactive) |
| CCCC(=O)Nc1ccc2c(c1)C(=O)N(C)[C@H]1CC[C@H](CC(=O)NCCN3CCCCC3)O[C@@H]1CO2 | 27.1% (inactive) |
| CC(C)C(=O)Nc1ccc2c(c1)C(=O)N(C)[C@H]1CC[C@@H](CC(=O)NCCCN(C)C)O[C@H]1CO2 | 82% (inactive) |
| COc1ccccc1C#Cc1cnc2c(c1)C(=O)N([C@H](C)CO)C[C@H](C)[C@@H](CN(C)C(=O)c1ccc3c(c1)OCO3)O2 | -27.6% (inactive) |
| O=C(NCC(c1cccnc1)N1CCOCC1)NC1CCCCC1 (centres undefined) | 83.2% (inactive) |
| CCCC(=O)Nc1ccc2c(c1)C(=O)N(C)[C@@H]1CC[C@H](CC(=O)NCCOC)O[C@H]1CO2 | 109% (inactive) |
| O=C(NC[C@@H]1N[C@@H](CO)[C@H]1c1ccccc1)C1CCC1 | 14.5% (inactive) |
| Cc1cccc(NC(=O)c2sc3nc(-c4ccc(F)cc4)cn3c2C)n1 | 102% (inactive) |
| CNC(=O)C[C@H]1CC[C@@H]2[C@H](COc3ccc(NC(=O)c4cccc(OC)c4)cc3C(=O)N2C)O1 | 136% [at 23.5 µM] (inactive) |
| Cc1ccccc1-c1ccc([C@@H]2[C@H](CO)N3CCCCN(C(=O)Nc4cccc(F)c4)C[C@@H]23)cc1 | 140% (inactive) |
| CCC(=O)N(C)C[C@H]1Oc2cc(C#Cc3ccccc3)ccc2S(=O)(=O)N([C@H](C)CO)C[C@H]1C | 43.2% (inactive) |
